Test [1] in a line: qHTS of pediatric cancer cell lines to identify multiple opportunities for drug repurposing: Primary screen for Saos-2 cells (AID 1347097). Further: nearly all actives have a fitted effect of over 40% in size. Further: potency means the concentration at half of the fitted maximal effect. In a few lines: (§1)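 Primary screen of approved and investigational compounds on cells in growth media at 37 degrees C, 5% CO2. MIPE set at 11-point and NPC set at 8-point dilutions; viability scored by ATP-based luminescence at 48 hours.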
(In general: In qHTS, concentration-response curves come from the screen itself.)

A short description of test [2]: qHTS of pediatric cancer cell lines to identify multiple opportunities for drug repurposing: Primary screen for SK-N-SH cells (AID 1347098). Further: nearly all actives have a fitted effect of over 65% in size. Further: potency means the concentration at half of the fitted maximal effect. In a few lines: (§2)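 Cells (500-1,000/well) rested 5 h, then received compounds for 48 h; metabolically active cells were measured by CellTiter-Glo luminescence. Final concentrations spanned up to 46 µM (MIPE, 11-point) or 0.59 nM-46 µM (NPC, 8-point) in primary screens, 11-point in follow-ups.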

Test [3] in a line: qHTS of pediatric cancer cell lines to identify multiple opportunities for drug repurposing: Primary screen for BT-12 cells (AID 1347101). Further: nearly all actives have a fitted effect of over 25% in size. Further: potency means the concentration at half of the fitted maximal effect. In a few lines:
as §2

Test [4] in a line: qHTS of pediatric cancer cell lines to identify multiple opportunities for drug repurposing: Primary screen for OHS-50 cells (AID 1347103). Further: potency means the concentration at half of the fitted maximal effect; nearly all actives have a fitted effect of over 40% in size. In a few lines:
as §2

Test [5] in a line: qHTS of pediatric cancer cell lines to identify multiple opportunities for drug repurposing: Primary screen for RD cells (AID 1347104). Further: nearly all actives have a fitted effect of over 55% in size. Further: potency means the concentration at half of the fitted maximal effect. In a few lines: as §1
Test [6] can be described thus: qHTS of pediatric cancer cell lines to identify multiple opportunities for drug repurposing: Primary screen for Rh30 cells (AID 1347107). Further: series mostly up to about 46 µM; nearly all actives have a fitted effect of over 75% in size. In a few lines:
as §2

The nature of test [7]: qHTS of pediatric cancer cell lines to identify multiple opportunities for drug repurposing: Primary screen for Rh41 cells (AID 1347108). Further: nearly all actives have a fitted effect of over 70% in size. Further: potency means the concentration at half of the fitted maximal effect. In a few lines:
as §1

Test [8] can be described thus: qHTS of pediatric cancer cell lines to identify multiple opportunities for drug repurposing: Confirmatory screen for SK-N-MC cells (AID 1347111).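 Further: potency means the concentration at half of the fitted maximal effect; cells exposed to compound for 48 h before the readout; nearly all actives have a fitted effect of over 70% in size.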 In a few lines: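 Seed 500-1,000 cells/well; rest 5 h at 37 degrees C. Pin-transfer compounds, 11-point titration. Incubate 48 h. Add CellTiter-Glo, 15 min RT, read luminescence.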
Test [9] is described as follows: qHTS of pediatric cancer cell lines to identify multiple opportunities for drug repurposing: Confirmatory screen for BT-12 cells (AID 1347112). Further: nearly all actives have a fitted effect of over 55% in size. Further: potency means the concentration at half of the fitted maximal effect. In a few lines: as §2
Test [10] can be described thus: qHTS of pediatric cancer cell lines to identify multiple opportunities for drug repurposing: Confirmatory screen for DAOY cells (AID 1347114). Further: nearly all actives have a fitted effect of over 65% in size. Further: potency means the concentration at half of the fitted maximal effect. In a few lines:
(§3)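 Viability measured as metabolically active cells via CellTiter-Glo luminescence following 48 hours of compound exposure, 11-point dilutions in confirmatory testing. 500-1,000 cells/well plated 5 hours before dosing; controls were DMSO and 2.3 µM bortezomib.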

Test [11] can be described thus: qHTS of pediatric cancer cell lines to identify multiple opportunities for drug repurposing: Confirmatory screen for NB-EBc1 cells (AID 1347115).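 Further: cells exposed to compound for 48 h before the viability read; nearly all actives have a fitted effect of over 45% in size.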 Further: potency means the concentration at half of the fitted maximal effect. In a few lines: as §2
A short description of test [12]: qHTS of pediatric cancer cell lines to identify multiple opportunities for drug repurposing: Confirmatory screen for SJ-GBM2 cells (AID 1347116). Further: nearly all actives have a fitted effect of over 60% in size. Further: potency means the concentration at half of the fitted maximal effect. In a few lines:
as §3

The nature of test [13]: qHTS of pediatric cancer cell lines to identify multiple opportunities for drug repurposing: Primary screen for Rh18 cells (AID 1347102). Further: nearly all actives have a fitted effect of over 65% in size. Further: potency means the concentration at half of the fitted maximal effect. In a few lines:
as §2

Test [14] is described as follows: qHTS of pediatric cancer cell lines to identify multiple opportunities for drug repurposing: Primary screen for MG 63 (6-TG R) cells (AID 1347105). Further: nearly all actives have a fitted effect of over 50% in size. Further: potency means the concentration at half of the fitted maximal effect. In a few lines:
as §1

Test [15] is described as follows: qHTS of pediatric cancer cell lines to identify multiple opportunities for drug repurposing: Primary screen for control Hh wild type fibroblast cells (AID 1347106).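 Further: series mostly up to about 46 µM; a drop in luminescence marks cytotoxicity and a rise apparent proliferation; nearly all actives have a fitted effect of over 55% in size.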 In a few lines:
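Viability after 48 h compound treatment at 37C, 500-1,000 cells/well, read as ATP luminescence with CellTiter-Glo. Primary screens used 11-point (MIPE, 0.78 nM-46 µM) or 8-point (NPC, 0.59 nM-46 µM) final concentrations; follow-up screens used 11-point dilutions.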

Test [16] in a line: qHTS of pediatric cancer cell lines to identify multiple opportunities for drug repurposing: Confirmatory screen for LAN-5 cells (AID 1347113). Further: nearly all actives have a fitted effect of over 65% in size. Further: potency means the concentration at half of the fitted maximal effect. In a few lines:
as §2

The nature of test [17]: qHTS of pediatric cancer cell lines to identify multiple opportunities for drug repurposing: Primary screen for LAN-5 cells (AID 1347100). Further: potency means the concentration at half of the fitted maximal effect. In a few lines: as §2
Test [18] is described as follows: qHTS of pediatric cancer cell lines to identify multiple opportunities for drug repurposing: Confirmatory screen for NB1643 cells (AID 1347109). Further: nearly all actives have a fitted effect of over 45% in size. Further: potency means the concentration at half of the fitted maximal effect. In a few lines: as §2
A short description of test [19]: qHTS of pediatric cancer cell lines to identify multiple opportunities for drug repurposing: Confirmatory screen for A673 cells (AID 1347110). Further: potency means the concentration at half of the fitted maximal effect. In a few lines: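 A673 cells at 500-1,000 cells/well were dosed 5 h after plating, in dilution series up to 46 uM final; primary runs used 8 or 11 points and confirmatory runs used 11 points. Viability was read by CellTiter-Glo luminescence after 48 h, against DMSO and 2.3 uM bortezomib controls.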

Test [20] in a line: qHTS of pediatric cancer cell lines to identify multiple opportunities for drug repurposing: Primary screen for NB1643 cells (AID 1347099). Further: nearly all actives have a fitted effect of over 50% in size. Further: potency means the concentration at half of the fitted maximal effect. In a few lines:
as §1

Molecules are shown by their SMILES. Records with an inconclusive call do not appear. Active and inactive are the calls of the source. The call rests on the fitted dose curve; in most records, active means well fitted curve in the direction sought with a large enough effect; inconclusive means small, poorly fitted or top-dose-only effect, or another doubt; inactive means no such curve, though single readings can be large; an effect the other way counts as inactive or inconclusive.

Take `COc1ccc(F)c(F)c1C(=O)c1cnc(NC2CCN(S(C)(=O)=O)CC2)nc1N`: the Potency is 2350 nM (active) in test [1]; 2710 nM (active) in [2]; 3430 nM (active) in [3]; 3060 nM (active) in test [4]; 5260 nM (active) in test [5]; 7430 nM (active) in test [7]. For the same compound, the Potency in [8] is 1310 nM (active); in test [9], 3690 nM (active); in [10], 8270 nM (active); in test [12] it was 827 nM (active). The Potency entry in test [6] and in [11] was “inactive” in each case.
As to `Cc1coc2c1C(=O)C(=O)c1c-2ccc2c1CCCC2(C)C`, the Potency in test [1] was 1660 nM (active); in [3], 21700 nM (active); in test [13] it was 20900 nM (active). Also, the Potency entry in [2], in test [14], in [15], in test [6] and in test [7] was “inactive” in each case.
For `CC(C)c1cnn2c(NCc3ccccc3)cc(N[C@@H](CO)[C@H](O)CO)nc12`, the Potency in test [1] is 296 nM (active); in [2], 304 nM (active); in [3], 344 nM (active); in test [4], 273 nM (active); in test [5], 372 nM (active); in test [7] it was 743 nM (active). The Potency in [8] was 585 nM (active); in test [9] it was 522 nM (active); in test [16] it was 293 nM (active); in [10], 827 nM (active). In [15], the Potency result was “inactive”.
In the case of `CNC(=O)CN1CCC(Oc2cc3c(Nc4cccc(Cl)c4F)ncnc3cc2OC)CC1`, the Potency in [1] is 18.7 nM (active); in [2], 60.7 nM (active); in [17], 1 nM (active); in [3], 1.4 nM (active); in test [4] it was 1 nM (active); in test [5], 2.6 nM (active). The Potency in test [7] is 46.9 nM (active); in [18], 1040 nM (active); in test [8], 1470 nM (active); in [16] it was 1170 nM (active); in [11] it was 4650 nM (active). The Potency entry in test [15], in test [19], in [9] and in test [10] was “inactive” throughout.
As to `CN1CC[C@@H](c2c(O)cc(O)c3c(=O)cc(-c4ccccc4Cl)oc23)[C@@H](O)C1`, the Potency in test [1] was 148 nM (active); in test [2], 76.4 nM (active); in test [3], 122 nM (active); in test [4], 122 nM (active); in test [5], 235 nM (active); in test [14], 148 nM (active). Moreover, the Potency in test [7] is 296 nM (active); in test [18] it was 261 nM (active); in [8] it was 414 nM (active); in [9] it was 737 nM (active); in test [16], 465 nM (active); in test [10] it was 465 nM (active). Besides, the Potency in [12] is 369 nM (active). For the same compound, the Potency result in [6] and in [11] was “inactive” each time.
As to `Cn1c(=O)n(-c2ccc(C(C)(C)C#N)cc2)c2c3cc(-c4cnc5ccccc5c4)ccc3ncc21`, the Potency was 235 nM (active) in [1]; 1660 nM (active) in test [17]; 209 nM (active) in test [13]; 109 nM (active) in test [4]; 332 nM (active) in test [5]; 14.8 nM (active) in test [14]. Further, the Potency is 132 nM (active) in [7]; 2610 nM (active) in test [19]; 2330 nM (active) in test [8]; 2080 nM (active) in test [16]; 7370 nM (active) in test [11]; 3290 nM (active) in test [12]. In test [20], the Potency entry was “inactive”.
As to `COc1cccc(Nc2c(C(N)=O)cnc3c(C)cc(S(=O)(=O)c4cccc(C(=O)N(C)C)c4)cc23)c1`, the Potency entry in [1], in test [13], in test [5], in test [14], in [15] and in test [6] was “inactive” each time. In addition, the Potency result in [7], in test [18], in test [19], in test [9], in test [16] and in test [10] was “inactive” in each case. In addition, the Potency entry in test [11] and in [12] was “inactive” in each case. The Potency in test [4] is 10600 nM (active).
Consider `Nc1ccc(S(=O)(=O)Nc2ncccn2)cc1`, for which the Potency result in test [1], in test [20], in test [17], in test [3], in [13] and in test [5] was “inactive” in each case. Further, the Potency entry in [14], in [15], in test [6] and in test [7] was “inactive” in each case.
Turning to `COc1cc(C(=O)NS(=O)(=O)c2ccccc2C)ccc1Cc1cn(C)c2ccc(NC(=O)OC3CCCC3)cc12`, the Potency in test [1] was 20900 nM (active); in [13] it was 26400 nM (active); in test [4], 21700 nM (active); in test [5] it was 37200 nM (active); in test [14] it was 29600 nM (active). Moreover, in test [15], the Potency entry is “inactive”.
On to `CN[C@H]1CCc2cc(OC)c(OC)c(OC)c2-c2ccc(OC)c(=O)cc21`, for which the Potency in test [1] was 3.7 nM (active); in test [17] it was 2.3 nM (active); in [3] it was 3.9 nM (active); in test [4], 1.5 nM (active); in [9], 147 nM (active); in [10], 46.5 nM (active). In addition, the Potency result in test [14] and in [6] was “inactive” in each case.
Consider `CN1CCN(c2ccc3nc(-c4c(N)c5c(F)cccc5[nH]c4=O)[nH]c3c2)CC1`, for which the Potency is 15200 nM (active) in test [2]; 16600 nM (active) in test [20]; 4690 nM (active) in test [17]; 17200 nM (active) in [3]; 20900 nM (active) in test [13]; 1720 nM (active) in [4]. Further, the Potency in test [5] is 18700 nM (active). Also, the Potency result in [14] and in test [15] was “inactive” in each case.
In the case of `COC(=O)Nc1nc2ccc(C(=O)c3ccc(F)cc3)cc2[nH]1`, the Potency was 526 nM (active) in test [1]; 209 nM (active) in test [17]; 1720 nM (active) in [3]; 743 nM (active) in test [5]; 590 nM (active) in test [14]; 2330 nM (active) in test [18]. The Potency in [8] is 1310 nM (active); in test [9], 8270 nM (active); in test [10] it was 1170 nM (active); in test [12] it was 2330 nM (active). The Potency result in test [13], in test [15] and in test [6] was “inactive” throughout.
In the case of `COc1ccc2c(c1)CC[C@@H](CN(C)CC(=O)O)[C@H]2c1ccccc1`, the Potency in test [1] was 2090 nM (active); in test [17], 1050 nM (active); in test [4] it was 4320 nM (active); in [14], 2960 nM (active); in test [7], 5900 nM (active). Also, the Potency entry in test [15] and in [6] was “inactive” in each case.
As for `CCC(=C(c1ccccc1)c1ccc(OCCN(C)C)cc1)c1ccccc1`, the Potency in test [1] was 18700 nM (active); in [4] it was 21700 nM (active); in [8] it was 23300 nM (active). The Potency entry in test [13], in [14], in test [15], in test [6], in [11] and in test [12] was “inactive” throughout.
As to `O=C(O)C1(Cc2cccc(Nc3nccs3)n2)CCC(Oc2cccc(Cl)c2F)CC1` (stereo not drawn), the values for the Potency in [1], in [4] and in [14] were 14800 nM (active), 544 nM (active) and 18700 nM (active), respectively. Besides, the Potency result in test [20], in [5], in test [15] and in test [7] was “inactive” throughout.

The values above are taken from PubChem BioAssay (NCATS).
